Screening results (PubChem BioAssay)
Resorufin fluor: qHTS Assay for Spectroscopic Profiling in Resorufin Spectral Region; Compound fluorescence, resorufin region 547/598 nm, buffer; hits give high values; max dye-equivalent concentration, M; 59,000 tested, 0.04% active
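Compounds in 100 mM Tris buffer, pH 8.0, incubated 15 min at room temperature, then read with 547 nm excitation and 598 nm emission filters. Fluorescence was converted to dye-equivalent concentration using an on-plate six-point resorufin standard curve.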
Fluorescein autfl: qHTS Assay for Spectroscopic Profiling in Fluorescein Spectral Region. max fluorescein-equivalent concentration, M. Compound autofluorescence, 480/540 nm, fluorescein-equivalent; hits give high values. 59,000 tested, 0.91% active; in the data active = max fluorescein-equivalent concentration above about 10 nM; inconclusive = between about 1.1 nM and that limit
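Autofluorescence profiling; 100 mM Tris, pH 8.0; incubation 15 min at RT; ex/em 480/540 nm; result as fluorescein-equivalent concentration.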
A488 fluor: qHTS Assay for Spectroscopic Profiling in A488 Spectral Region; compound autofluorescence, A488 spectral region, dye equivalency; Compound Type: qHTS ECL - MLSMR; max dye equivalency, M; 59,000 tested, 0.1% active
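Intrinsic compound fluorescence is measured in 100 mM Tris buffer at pH 8.0 following 15 min incubation at room temperature. Intensities at 480 nm excitation/540 nm emission are calibrated to an on-plate A488 concentration series, giving dye-equivalent concentrations.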
Texas Red fluor: qHTS Assay for Spectroscopic Profiling in Texas Red Spectral Region. Compound fluorescence, Texas Red channel, 547/618 nm; hits give high values. max dye-equivalent concentration, M. 59,000 tested, 0.06% active; in the data active = max dye-equivalent concentration above about 10 nM; inconclusive = between about 1.1 nM and that limit
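Spectral interference profiling: each compound concentration's relative fluorescence, read with a 547 nm excitation and 618 nm emission filter pair, was normalized to a per-plate Texas Red standard curve.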
Rhodamine autofl: qHTS Assay for Spectroscopic Profiling in Rhodamine Spectral Region; Rhodamine-region fluorescence, 547/598 nm, Tris buffer; hits give high values; max dye-equivalent concentration, M; 59,000 tested, 0.05% active; AID 594, 2007; in the data active = max dye-equivalent concentration above about 11 nM; inconclusive = between about 1.1 nM and that limit
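Compound fluorescence in 100 mM Tris, pH 8.0, read after 15 min at room temperature with 547 nm excitation and 598 nm emission. Output is dye-equivalent concentration from an on-plate rhodamine standard series.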
A647 autofl: qHTS Assay for Spectroscopic Profiling in A647 Spectral Region | max dye-equivalent concentration, M | Compound fluorescence, A647 channel (570/671 nm), Tris buffer | 59,000 tested, under 10 active | AID 592, 2007;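 note: values scaled relative to a standard on each plate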
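Fluorescence read (570 nm ex, 671 nm em) after 15 min RT incubation of compounds in 100 mM Tris buffer, pH 8.0; values expressed as dye-equivalent concentration against a six-point A647 standard series on each plate.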
Numbers without * were called inactive; i = inactive; u = inconclusive. Sampled rows, rich in hits. Any-hit rate of the full collection: about 0.96%. Unless noted, the rule behind the calls is not given here.

SMILES | Resorufin fluor | Fluorescein autfl | A488 fluor | Texas Red fluor | Rhodamine autofl | A647 autofl
CCOC(=O)c1ccc(NC(=O)c2c(O)[nH]c(=O)[nH]c2=O)cc1 | i | 4.06e-05M* | 2.34e-06M* | u | u | 1e-09
COc1cc2c(cc1OC)[C@]13CCN4CC5=CCO[C@@H]6CC(=O)N2[C@@H]1[C@H]6[C@@H]5C[C@H]43 | i | u | i | i | i | 1.54e-08
N[C@@H](Cc1cc(Br)c(O)c(Br)c1)C(=O)O | i | i | i | i | i | 1e-09
CC(C)OC(=O)c1c(N)n(Cc2ccco2)c2nc3ccccc3nc12 | i | 3.6e-08M* | u | i | i | 3.53e-08
COc1ccc(Cn2c(N)c(C(=O)NCc3ccco3)c3nc4ccccc4nc32)cc1OC | i | u | i | i | i | 1.36e-08
COCCOC(=O)c1c(N)n(Cc2ccc(OC)cc2)c2nc3ccccc3nc12 | i | i | i | u | i | 4.9e-09
N[C@H](Cc1ccc2oc3cc(=O)c4ccccc4c-3nc2c1)C(=O)O | u | 8.49e-07M* | 3.89e-08M* | 4.7e-08M* | 1.16e-08M* | 1.08e-08
COCCOC(=O)c1c(N)n(Cc2ccco2)c2nc3ccccc3nc12 | i | 4.28e-08M* | u | i | i | 1e-09
